The list shows a part of the results. Activity calls are given as the source filed them. The rule behind the calls is not given here.
Test: Brca1-Bard1 BiLC signal decrease – luminescence, single concentration, counter-screen for Mdm2/MdmX interaction inhibitor project, confirmation (AID 504668)
Details: Brca1/Bard1 bimolecular luciferase complementation counterscreen, at 8 µM, active compounds read high

Row | SMILES | inhibition
1 | CCCCNC(=O)C(C)N(CCN(C)C)C(=O)CCCCCN1C(=O)NC(c2ccc(Cl)cc2)C(C(=O)OCc2ccccc2)=C1C (centres undefined) | 27.8% (active)
2 | CCCCCCCCCCOC(=O)Cn1c(COc2cccc(OC)c2)[n+](C)c2ccccc21 | 31.2% (active)
3 | CCc1ccc(CNC(=O)C2CCN(c3nnc(C)c4c(C)n(-c5ccc(C)cc5)nc34)CC2)cc1 | 23.7% (active)
4 | COc1cccc(-c2sc3ccc(OC)cc3c2-c2ccc(OCCN3CCCCC3)cc2)c1 | 32.7% (active)

Test: fluorescence interference of Apaf-1 inhibitor hits, dose response, artefact control for Apaf-1 inhibitor project (AID 588538)
Details: fluorescence interference counterscreen, Apaf-1 assay format

Row | SMILES | IC50
5 | CCCCCCc1cc2cc(-c3nnc(-c4ccccc4)o3)c(=O)oc2cc1O | > 100 µM (inactive)
6 | O=C1NNC(c2ccccc2)=N/C1=C\c1ccc(Cl)cc1 | > 100 µM (inactive)
7 | CCCCCCCCCCOC(=O)Cn1c(COc2cccc(OC)c2)[n+](C)c2ccccc21 | > 100 µM (inactive)
8 | Cc1[nH]n(-c2ccccc2)c(=O)c1/C=N/NC(=O)c1ccoc1C | > 100 µM (inactive)
9 | O=C(CCCN1CCc2[nH]c3ccc(F)cc3c2C1)c1ccc(F)cc1 | > 100 µM (inactive)
10 | O=C(CCNS(=O)(=O)c1ccccc1)NCCSc1ccc(Br)cc1 | > 100 µM (inactive)
11 | COc1ccc(C(CNC(=O)c2ccc(S(=O)(=O)Nc3ccccc3F)cc2)N(C)C)cc1 (centres undefined) | > 100 µM (inactive)
12 | C#CCOCCOCCOCCNc1nc(N2CCN(C(=O)CCCCCCCCCCNC(=O)Cn3cc(CCCCCN)nn3)CC2)nc(N2CCN(C(=O)CCCCCCCCCCNC(=O)[C@H](CO)n3cc(CCCSC)nn3)CC2)n1 | > 100 µM (inactive)
13 | CN(C)S(=O)(=O)c1ccc2oc(SCC(=O)Nc3ccccc3F)nc2c1 | > 100 µM (inactive)
14 | CC(C)CC[n+]1ccn(C2=C([O-])c3ccccc3C(=O)/C2=N\S(=O)(=O)c2ccccc2)c1 | > 100 µM (inactive)

Reference: PubChem BioAssay
